Inconclusive results are not listed. A number with no mark means an inactive call. Calls of active or inactive are those of the source. Calls come from the whole dose curve; as a rule, active = well fitted cell-killing curve with a large enough effect; inconclusive = small, poorly fitted or top-dose-only effect, or effect the other way; inactive = no such curve, though single readings can be large or run the other way.
Experiment: Quantitative High-Throughput drug screen in 47 multiple myeloma cell lines against the NCATS MIPE library collection: KMM1_JCRB cell viability assay (AID 1918960); note: nearly all actives have a fitted effect of over 30% in size
Conditions: KMM1 myeloma viability, CellTiter-Glo ATP luminescence, 48 h; series mostly up to 45.8 µM; viability (% of DMSO): at the top concentration
Text: PI: Beverly A. Mock Ph.D.
Laboratory of Cancer Biology and Genetics,
Center for Cancer Research, National Cancer Institute,
National Institute of Health, Bethesda, Maryland
Drug resistance and disease progression are common in multiple myeloma (MM) patients, underscoring the need for new therapeutic combinations. […] We hypothesized that effective combinations would reduce MYC expression and enhance p16 activity. […] These preclinical data identify potentially useful drug combinations for evaluation in drug-resistant MM and reveal potential mechanisms of combined drug sensitivity.
Described herein is the primary MIPE qHTS used to cherrypick compounds. Validated compounds were then further tested for potential synergistic activiy.
[1] Peat TJ, Gaikwad SM, Dubois W, Gyabaah-Kessie N, Zhang S, Gorjifard S, Phyo Z, Andres M, Hughitt VK, Simpson RM, Miller MA, Girvin AT, Taylor A, Williams D, D'Antonio N, Zhang Y, Rajagopalan A, Flietner E, Wilson K, Zhang X, Shinn P, Klumpp-Thomas C, McKnight C, Itkin Z, Chen L, Kazandijian D, Zhang J, Michalowski AM, Simmons JK, Keats J, Thomas CJ, Mock BA. Drug combinations identified by high-throughput screening promote cell cycle transition and upregulate Smad pathways in myeloma. Cancer Lett. 2023 Aug 1;568:216284. doi: 10.1016/j.canlet.2023.216284. Epub 2023 Jun 24. PMID: 37356470; PMCID: PMC10408729.
SEQUENCE No. (e.g., 1, 2, 3, etc.); […] (e.g., Cells, Incubation, Reagent, etc.); VALUE and DESCRIPTION.
1; Cells; 5 uL; white, solid bottom 1536-well Greiner assay plate.
2; Compounds; 23 nL; Kalypsis pin tool (Wako USA) equipped with a 1536-well pin head to transfer to the assay plates.
3; Incubation; 48 hours; 37C incubation.
4; Reagent;5uL; CellTiter Glo (Promega).
5; Detector; 425V; Luminescence; Viewlux PerkinElmer.
NOTES (numbers refer to Sequence numbers above)
1. The cell-based screening methods employed in this study were like those previously published. Briefly, the corresponding myeloma cell lines were screened in 1,536-well plates with 500 cells, 5-uL per well for inhibition of cell viability (assessed by measuring ATP levels with CellTiterGlo).
2. NCATS MIPE 4.0 library of approved and investigational drugs were added using the Kalypsis pin tool. Wells treated with DMSO only for 100% viability and media only cells for 0% viability were used as controls.
3. The assay plates were covered and incubated for 48 hours in a 37C, 5% CO2 incubator with controlled humidity.
4. After 48 hours, CellTilter-GloTM luminescent substrate mix (Promega) reagent was added to the assay plate and plates we incubated for 5 min at room temperature.
5. Signal was measured as median relative luminescence units on a ViewLux (PerkinElmer) multiplate reader.
[1] Heske CM, Davis MI, Baumgart JT, Wilson K, Gormally MV, Chen L, Zhang X, Ceribelli M, Duveau DY, Guha R, Ferrer M, Arnaldez FI, Ji J, Tran HL, Zhang Y, Mendoza A, Helman LJ, Thomas CJ. Matrix Screen Identifies Synergistic Combination of PARP Inhibitors and Nicotinamide Phosphoribosyltransferase (NAMPT) Inhibitors in Ewing Sarcoma. Clin Cancer Res. 2017 Dec 1;23(23):7301-7311. doi: 10.1158/1078-0432.CCR-17-1121. Epub 2017 Sep 12. PMID: 28899971; PMCID: PMC6636827.
For `COc1cc(Nc2ncc(F)c(Nc3ccc4c(n3)N(COP(=O)(O)O)C(=O)C(C)(C)O4)n2)cc(OC)c1OC`, the Potency was 1180 nM (active). With `CC[C@H]1CN2CCc3cc(OC)c(OC)cc3[C@H]2C[C@@H]1C[C@@H]1NCCc2cc(OC)c(OC)cc21` the Potency was 187 nM (active). With `COc1cc2ncn(-c3cc(OCc4ccccc4C(F)(F)F)c(C(N)=O)s3)c2cc1OC` the Potency was 469 nM (active). With `COC(=O)C[C@](O)(CCCC(C)(C)O)C(=O)O[C@@H]1C(OC)=C[C@]23CCCN2CCc2cc4c(cc2[C@H]13)OCO4` the “viability (% of DMSO)” value was 111%. With `Cn1cncc1[C@@](N)(c1ccc(Cl)cc1)c1ccc2c(c1)c(-c1cccc(Cl)c1)cc(=O)n2C` the Potency was 9350 nM (active). In the case of `CCn1cc(-c2ccnc3[nH]c(-c4cccc(CN(C)C)c4)cc23)c(-c2ccc(NC(=O)N(C)C)cc2)n1`, the Potency is reported as 3320 nM (active). In the case of `COc1cc(-c2nn(C3CCC(N4CCN(C(C)=O)CC4)CC3)c3ncnc(N)c23)ccc1NC(=O)c1cc2ccccc2n1C` (stereo not given), the Potency is reported as 372 nM (active). For `CNC(=O)c1ccccc1Nc1nc(Nc2ccc(N3CCOCC3)cc2OC)ncc1Cl`, the Potency was 296 nM (active). With `CN1CCN(c2ccc3nc(-c4c(N)c5c(F)cccc5[nH]c4=O)[nH]c3c2)CC1` the Potency was 16600 nM (active). In the case of `O=c1[nH]nc(Sc2ncc([N+](=O)[O-])s2)n1-c1ccc2c(c1)OCCO2`, the Potency is reported as 5900 nM (active). With `Cc1cc(Nc2ncnc3ccc(-c4ccc(CNCCS(C)(=O)=O)o4)cc23)ccc1Oc1ccn2ncnc2c1` the Potency was 1180 nM (active). In the case of `Cc1[nH]nc2ccc(-c3cncc(OC[C@@H](N)Cc4ccccc4)c3)cc12`, the Potency is reported as 1320 nM (active). With `Cn1cc(-c2[nH]c3cc(NC(=O)[C@H](N)C4CCCCC4)cc4c3c2C=NNC4=O)cn1` the Potency was 526 nM (active). For `CC(C)CC(=O)Nc1n[nH]c2c1CN(C(=O)C1CCN(C)CC1)C2(C)C`, the Potency was 1180 nM (active). For `CC(C)c1ccccc1Cc1cc(C(=O)Nc2ccc(S(=O)(=O)c3ccccc3C(C)(C)C)cc2)c(O)c(O)c1O`, the “viability (% of DMSO)” value was 96.8%. In the case of `CCC1=C[C@@H]2CN(C1)Cc1c([nH]c3ccccc13)[C@@](C(=O)OC)(c1cc3c(cc1OC)N(C)[C@@H]1[C@@](O)(C(=O)OC)[C@H](OC(C)=O)[C@]4(CC)C=CCN5CC[C@]31[C@@H]54)C2`, the Potency is reported as 8.3 nM (active). With `COc1cccc2nc(-c3cccs3)nc(NN3C(=O)C=C(C)C3=O)c12` the Potency was 118 nM (active). For `COc1cc(C(=O)N2CCC(N3CCN(C)CC3)CC2)ccc1Nc1ncc2c(n1)N(C)c1ccccc1C(=O)N2C`, the Potency was 1660 nM (active). In the case of `CC=CC1=C(C(=O)O)N2C(=O)[C@H](NC(=O)[C@H](N)c3ccc(O)cc3)[C@@H]2SC1`, the “viability (% of DMSO)” value is reported as 72%. For `COc1cc2c(cc1-c1c(C)noc1C)ncc1[nH]c(=O)n([C@H](C)c3ccccn3)c12`, the Potency was 5900 nM (active). In the case of `Cc1ccc(NC(=O)C2(c3ccc4c(c3)OC(F)(F)O4)CC2)nc1-c1cccc(C(=O)O)c1`, the Potency is reported as 59 nM (active). In the case of `COCCOc1ccc2c(c1)ncn2-c1ccc2cccc(N3CCC(N)CC3)c2n1`, the Potency is reported as 526 nM (active). In the case of `CC(C)(C)c1cnc(CSc2cnc(NC(=O)C3CCNCC3)s2)o1`, the Potency is reported as 187 nM (active). For `CN(c1ncccc1CNc1nc(Nc2ccc3c(c2)CC(=O)N3)ncc1C(F)(F)F)S(C)(=O)=O`, the Potency was 3320 nM (active). In the case of `Cc1cc(N2CCOCC2)cc2[nH]c(-c3c(NC[C@@H](O)c4cccc(Cl)c4)cc[nH]c3=O)nc12`, the Potency is reported as 52.6 nM (active). With `C=CCn1c(=O)c2cnc(Nc3ccc(N4CCN(C)CC4)cc3)nc2n1-c1cccc(C(C)(C)O)n1` the Potency was 332 nM (active). In the case of `O=C(Cc1ccc(-c2ccc(OCCN3CCOCC3)cc2)cn1)NCc1ccccc1`, the Potency is reported as 11.8 nM (active). For `CNC(=O)c1nn(C)c2c1C(C)(C)Cc1cnc(Nc3ccc(N4CCN(C)CC4)cc3)nc1-2`, the Potency was 935 nM (active). For `Cc1cn(-c2cc(NC(=O)c3ccc(C)c(Nc4nccc(-c5cccnc5)n4)c3)cc(C(F)(F)F)c2)cn1`, the Potency was 264 nM (active). In the case of `CC(C)=CCCC(C)=CCCC(C)=CCSc1ccccc1C(=O)O`, the Potency is reported as 187 nM (active). For `O=C(c1cncc(Br)c1)N1CCC(N2CCCC2)CC1`, the “viability (% of DMSO)” value was 101%. With `CCCCCCCCCC(=O)N[C@@H](Cc1c[nH]c2ccccc12)C(=O)N[C@H](CC(N)=O)C(=O)N[C@@H](CC(=O)O)C(=O)N[C@@H]1C(=O)NCC(=O)N[C@@H](CCCN)C(=O)N[C@@H](CC(=O)O)C(=O)N[C@H](C)C(=O)N[C@@H](CC(=O)O)C(=O)NCC(=O)N[C@H](CO)C(=O)N[C@@H]([C@@H](C)CC(=O)O)C(=O)N[C@@H](CC(=O)c2ccccc2N)C(=O)O[C@@H]1C` the “viability (% of DMSO)” value was 104%. For `CNC(=O)c1cc(Oc2ccc(NC(=O)Nc3cc(C(C)(C)C)nn3-c3ccc4ncccc4c3)c(F)c2)ccn1`, the Potency was 16600 nM (active). In the case of `NC(=O)c1c(OCc2c(F)cc(Br)cc2F)nsc1NC(=O)NCCCCN1CCCC1`, the “viability (% of DMSO)” value is reported as 116%. In the case of `CCOc1ccccc1OCCNC(C)Cc1ccc(OC)c(S(N)(=O)=O)c1` (stereo not given), the “viability (% of DMSO)” value is reported as 101%. For `O=C(CCCCCCNC(=O)c1cnc(N(c2ccccc2)c2ccccc2)nc1)NO`, the Potency was 4180 nM (active). For `CC[C@@H]1C(=O)N(C)c2cnc(Nc3ccc(C(=O)NC4CCN(C)CC4)cc3OC)nc2N1C1CCCC1`, the Potency was 23.5 nM (active). For `CCCn1c(=O)c2[nH]c(-c3cnn(Cc4cccc(C(F)(F)F)c4)c3)nc2n(CC)c1=O`, the Potency was 1660 nM (active). In the case of `O=C(c1ccc(Nc2nccc(-c3cc4ccccc4s3)n2)cc1)N1CCC(N2CCCC2)CC1`, the Potency is reported as 5900 nM (active). For `Cn1c(CNc2ccc(C(=N)N)cc2)nc2cc(C(=O)N(CCC(=O)O)c3ccccn3)ccc21`, the “viability (% of DMSO)” value was 91.6% [at 23.2 µM].

From PubChem BioAssay (NCATS)
Potency is the fitted concentration of half-maximal effect.
